# A selection: hits, their analogues and other compounds. The true share with any hit is near 1.2%.
# gsp ag: activates gsp, the McCune-Albright syndrome mutation; Potency, µM (highest dose often 76.9 µM), for inactives: top-dose activation (cAMP increase), actives largely listed as activators; gsp mutant cells, cAMP HTRF, 30 min; 0.13% of 340,000 active; active = well fitted activation curve with a large enough effect; inconclusive = small, poorly fitted or top-dose-only effect, or another doubt; inactive = no such curve, though single readings can be large or run the other way; cell line not stated here;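 note: phosphodiesterase inhibitor Ro 20-1724 added with compounds to block cAMP breakdown; potency is the fitted concentration of half-maximal effect; nearly all actives have a fitted effect of over 60% in size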
#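 Cells stably selected in G418 were plated at 2000/well, grown 16-24 hr, then given compounds in DMSO with the PDE inhibitor […] (300 uM solution added) for 30 min at 37C; cAMP was read by HTRF.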
# CCT chaperon mod: modulators of cytosolic chaperonin (CCT/TRiC) activity. 0.3% of 360,000 active. AID 651819. purified chaperonin ATPase assay, HTRF ADP detection, 30 min. activity change, % (concentration not given with the values), hits read low; in the data active = activity change below about -30%; note: % is set by controls: 0 for no effect and ±100 for the full control effect
#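 TRiC (40 or 20 nM final, by batch activity) in 30 mM Tris pH 7.4, 100 mM KCl, 5 mM MgCl2, 1 mM DTT was treated with compound at 76 uM single dose, then 10 uM ATP, 30 min at 37 °C. ADP was read by HTRF Transcreener.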
# TSHR antag: human thyrotropin receptor antagonism | P16473 | TSHR-expressing cells, TSH-stimulated cAMP HTRF, 2 h; active compounds read low | activity change, negative = inhibition, % at 11.5 µM | 0.2% of 330,000 active | AID 504810;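 active = activity change below a set negative limit, meaning inhibition stronger than a set level, cut at about -70% in these data; inconclusive = activity change between two set negative limits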; note: % is set by controls: 0 for no effect and ±100 for the full control effect
# Target sequence (P16473 whole entry, looked up): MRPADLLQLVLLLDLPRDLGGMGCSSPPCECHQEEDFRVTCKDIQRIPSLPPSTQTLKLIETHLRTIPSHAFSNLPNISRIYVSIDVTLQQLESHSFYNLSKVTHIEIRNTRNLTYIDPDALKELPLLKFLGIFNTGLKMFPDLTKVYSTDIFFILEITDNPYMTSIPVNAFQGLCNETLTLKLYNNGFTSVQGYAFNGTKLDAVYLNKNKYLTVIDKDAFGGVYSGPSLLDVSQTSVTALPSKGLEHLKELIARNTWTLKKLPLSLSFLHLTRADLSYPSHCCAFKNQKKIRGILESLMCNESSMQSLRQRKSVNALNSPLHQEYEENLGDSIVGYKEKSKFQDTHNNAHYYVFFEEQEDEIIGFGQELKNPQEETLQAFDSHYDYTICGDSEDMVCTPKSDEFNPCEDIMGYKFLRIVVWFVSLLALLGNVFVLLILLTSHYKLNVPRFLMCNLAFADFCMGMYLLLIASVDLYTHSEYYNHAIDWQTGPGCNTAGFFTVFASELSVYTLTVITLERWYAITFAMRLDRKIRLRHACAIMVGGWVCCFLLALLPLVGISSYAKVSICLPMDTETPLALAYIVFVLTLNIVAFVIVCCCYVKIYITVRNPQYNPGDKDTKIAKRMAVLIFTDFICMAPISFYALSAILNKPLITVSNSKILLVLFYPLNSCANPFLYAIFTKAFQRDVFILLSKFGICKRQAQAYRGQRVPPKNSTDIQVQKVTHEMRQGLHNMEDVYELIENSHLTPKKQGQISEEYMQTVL
#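 Inhibition of cAMP made by TSHR-expressing cells under TSH stimulation (4nM final, EC80; 2 h, 37 deg C) is quantified with a one-step lysis HTRF kit, anti-cAMP cryptate versus cAMP-d2.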
# gsp antag: antagonists of gsp mutant (McCune-Albright syndrome); gsp-mutant cells, cAMP HTRF, 30 min; Potency, µM (series often up to 76.9 µM), for the others: at the top dose activity change, negative = inhibition, usual class: inhibitors; 0.4% of 340,000 active; calls by dose curve; cell line not stated here;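 note: intracellular cAMP measured with PDE inhibitor Ro 20-1724 present during compound exposure; potency is the fitted concentration of half-maximal effect; % is set by controls: 0 for no effect and ±100 for the full control effect; nearly all actives have a fitted effect of over 65% in size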
#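 HTRF cAMP measurement after 30 min RT detection following 30 min, 37C compound treatment alongside […] (added as 300 uM solution) in G418-selected cells seeded at 2000/well and grown 16–24 h.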
# Mm-Cpn inhibitor: inhibitors of Methanococcus maripaludis chaperonin TRiC (MmCpn). 0.031% of 330,000 active. AID 504842. purified Mm-Cpn ATPase, ADP Transcreener TR-FRET. Potency, µM (top dose mostly 76.9 µM), for the others: at the highest dose activity, negative = inhibition, actives largely listed as inhibitors; active = well fitted inhibition curve with a large enough effect; inconclusive = small, poorly fitted or top-dose-only effect; note: potency is the fitted concentration of half-maximal effect; % is set by controls: 0 for no effect and ±100 for the full control effect; nearly all actives have a fitted effect of over 80% in size
#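 Purified archaeal chaperonin (25 nM final) was preincubated with compound for 10 min at 37°C, then ATP (10 uM final) was added for 30 min at 37°C in Tris pH 7.4/KCl/MgCl2/DTT buffer. ADP was quantified by HTRF Transcreener TR-FRET.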
# uPA generation: cell surface uPA generation inhibition | cell surface uPA generation assay, qHTS | 0.31% of 330,000 active | AID 540303 | Potency, µM (doses to about 38.3 µM), for inactives: at the top dose activity change, negative = inhibition, usual class: inhibitors; active = well fitted inhibition curve with a large enough effect; inconclusive = small, poorly fitted or top-dose-only effect; inactive = no such curve, though single readings can be large or run the other way; tested in mouse RAW 264.7 cells; note: potency is the fitted concentration of half-maximal effect; % is set by controls: 0 for no effect and ±100 for the full control effect; nearly all actives have a fitted effect of over 55% in size
# The depositor's hits bear a star; u = inconclusive; x = no result shown; [ ] = dose if it differs, or a comment.
SMILES,gsp ag,CCT chaperon mod,TSHR antag,gsp antag,Mm-Cpn inhibitor,uPA generation
Cc1cccc(N2CCN(C(=O)CCNS(=O)(=O)c3ccc4c(c3)oc(=O)n4C)CC2C)c1 (centres undefined),-17.2%,-0.2,-22.1,-19.9%,0.4%,-14.8%
NC(=O)CCCn1c(C(=O)c2cc(Cl)c(N)c(Cl)c2)c2ccc([N+](=O)[O-])cc2[n+]1[O-],u,-1.3,-15.1,u,-0.6%,3.16µM*
COc1ccc(CSc2nnc(Cc3sc(-c4ccccc4)nc3-c3ccccc3)o2)cc1,-7.6%,2.2,12.8,11.4%,35.5µM*,5.3%
Cc1cc(C(=O)Nc2c(F)cc(F)cc2Br)no1,10.9%,1.7,-5.4,3.2%,6.3%,x
CCOc1ccccc1OCCn1nnc2ccccc21,-1.3%,-1.9,3.1,-4.5%,2.7%,-3.4%
COc1cc(/C=C/C(=O)OC(C)C(=O)Nc2c(C)n(C)n(-c3ccccc3)c2=O)ccc1OCC#N (centres undefined),17.7%,-0.4,-3.8,1.6%,-3.6%,0.1%
Cc1cc2nc(-c3ccc[nH]c3=O)[nH]c2cc1C,86.3%,-0.4,4.8,3.1%,-6.8%,0.891µM*
Cc1ccc(CNC(=O)COC(=O)C2CCN(S(=O)(=O)c3cccs3)CC2)cc1,u,-1.0,4.1,35.5µM*,1.4%,2.3%
COc1ccccc1OCC(=O)N/N=C1\CCCCc2ccccc21,6.2%[15.4 µM],-2.0,0.3,-2.3%,0.3%,3.9%
O=c1c(-c2c(O)cc(O)c3c2O[C@H](c2ccc(O)cc2)CC3)c(-c2ccc(O)cc2)oc2cc(O)cc(O)c12,10.7%,-2.4,8.6,-17.0%,35.5µM*,24.0%
CCOC(=O)C(=CNc1ccccc1C)C(=O)OCC,35.4%,0.5,4.3,20µM*,0.9%,x
O=C(C[C@@H]1C[C@H]2c3cc(NC(=O)C4CCC4)ccc3O[C@H]2[C@@H](CO)O1)NCc1ccc(-c2ccccc2)cc1,31.6µM*,-2.7,x,x,x,x
Cc1cc(C[n+]2ccsc2N)c2ncccc2c1,18.9%,2.1,3.3,6.0%,39.8µM*,-14.1%
Cc1ccc2c(c1)CCCN2C(=O)c1cccs1,21.0%,-4.9,-3.4,-4.5%,0.5%,-3.3%
CN(CC(=O)Nc1ccc2c(c1)OCO2)S(=O)(=O)c1cccs1,-11.5%,-0.1,1.2,5.6%,-0.8%,1.9%
CCOC(=O)c1[nH]c(C)c(C(=O)Nc2ccc(C)cc2C)c1C,-35.6%,-0.4,1.9,12.5%,1.4%,2.51µM*
COc1ccc(/C=N\NC(=O)c2ccccc2F)cc1COc1ccc(F)cc1,u,-3.5,10.1,-0.4%,1.3%,-5.6%
Cc1ccc(S(=O)(=O)CCC(=O)OCc2ccc(Cl)c(Cl)c2)cc1,-32.9%,-2.7,5.0,10.1%,0.5%,-5.9%
CCN1/C(=C/c2ccc3cc(C)ccc3[n+]2CC)Sc2cc(C)ccc21,u,-1.5,-35.3,-17.2%,-15.5%,1µM*
Cc1c(C(=O)Nc2nc3ccccc3[nH]2)oc2ccccc12,-53.6%,-2.0,2.1,u,0.4%,-4.7%
COc1ccc(OC)c(S(=O)(=O)N2CCN(C)CC2c2ccccc2)c1 (centres undefined),8.5%[15.4 µM],-8.7,7.6,7.6%,-9.3%,-3.6%
COc1ccc(/C=C/C(=O)c2ccc([N+](=O)[O-])o2)cc1OC,x,0.4,-26.3,-6.6%,-1.3%,2.51µM*
COc1cc(CNc2cccc(F)c2)cc(Br)c1O,9.8%,-0.3,-1.1,-19.1%,-0.4%,x
CCc1noc(C)c1C(=O)OCC(=O)Nc1nc(-c2ccc(F)c(F)c2)cs1,8.4%,1.2,u,39.8µM*,-28.8%,-3.8%
CCOC(=O)c1sc(NC(=O)CCc2ccccc2)nc1C,4.9%,0.1,-2.1,9.3%,3.9%,4.47µM*
SMILES,gsp ag,CCT chaperon mod,TSHR antag,gsp antag,Mm-Cpn inhibitor,uPA generation
CCOC(=O)COc1cccc2c(=O)n(CC(=O)NCc3ccccc3)ccc12,u,-0.8,1.6,13.8%,-3.0%,0.199µM*
Cc1cccc(C)c1Nc1c(-c2ccccn2)nc2ccccn12,30.5%,1.0,-17.1,-12.1%,2.1%,4.47µM*
Cc1cc2c(=O)oc(-c3ccccc3Br)nc2s1,0.6%[15.4 µM],-0.9,-19.2,35.5µM*,-13.8%,-18.0%
COc1ccc(-c2nc(C3CCCCC3)c3cc(OC)ccc3n2)cc1,20.3%,1.4,-5.5,7.3%,-0.4%,u
Cc1nc2ccccn2c1/C(O)=C1\C(=O)C(=O)N(CCCn2ccnc2)C1c1ccncc1 (centres undefined),17.8µM*,-0.5,10.2,13.5%,0.4%,-1.2%
Cc1ccc(NC(=O)CSc2nc(=O)n3cc(C)ccc3n2)c(C)c1,u,-1.2,3.9,19.5%,3.4%,0.3%
COCCCNC(=S)N(CCCN(C)C)Cc1cc2cc3c(cc2[nH]c1=O)OCCO3,13.4%,-1.5,-14.7,-5.1%,1.6%,2.9%
Cc1ccc(C)c(N2CCN(S(=O)(=O)c3ccc4c(c3)CC(C)N4C(=O)C3CC3)CC2)c1 (centres undefined),21.6%,-0.2,-76.9*,5.4%,1.3%,1.8%
O=C1CC[C@@H](CN(Cc2ccccn2)Cc2nc(Cc3ccccc3)no2)N1,-14.8%[15.4 µM],-4.2,-0.1,8.0%,1.1%,-7.9%
Cn1c(COc2ccc(Cl)cc2)nnc1SCC(=O)Nc1ccc2c(c1)CCC2,u,-0.6,-1.9,u,1.7%,1.6%
CCOC(=O)/C(C#N)=C/Nc1ccccc1OC,-47.0%,1.0,-1.1,11.9%,-3.9%,-5.8%
CCOC(=O)[C@@H]1[C@H]2COc3ccc(Br)cc3[C@H]2N2C(=O)N(c3ccc(OC)cc3)C(=O)[C@]12C,-39.6%,-0.8,6.1,-7.2%,0.9%,1.7%
CC1(CCc2ccccc2)NC(=O)N(CC(=O)Nc2c(F)cccc2F)C1=O (centres undefined),-21.5%,-50.8*,-10.3,19.3%,-3.3%,-12.0%
COc1ccc(CN2C(=O)c3cccnc3C2Nc2ccc(OC)c(Cl)c2)cc1 (centres undefined),-44.2%,-70.9*,-36.1,7.3%,-10.9%,x
O=C(C[C@H]1C[C@H](C(=O)N2CCCCC2)[C@@]2(CCc3ccccc3)c3[nH]c4cc(-c5ccco5)ccc4c3CCN2C1=O)NCc1ccco1,x,1.2,-6.0,-3.2%,-6.6%,u
Cc1nn(C)c(Cl)c1S(=O)(=O)N[C@@H](c1ccccc1)[C@]1(C)C[C@H]1[C@@H](C)C(=O)Nc1ccc2ccccc2c1,-26.8%,-69.6*,-8.5,-8.8%,-0.5%,-26.4%
CCOC(=O)c1sc(NC(=O)Nc2ccc(F)cc2)nc1C,6.1%[15.4 µM],-1.0,-5.3,-3.1%,0.6%,-5.6%

# Screening data deposited in PubChem by National Center for Advancing Translational Sciences (NCATS).
